Screening data deposited in PubChem BioAssay by several laboratories.
GRK2 inh: human GRK2 inhibition via aptamer displacement; P25098; bead flow cytometry, FAM-aptamer displacement from GRK2; inhibition of aptamer binding, % at 10 µM; 0.59% of 330,000 active; AID 488847;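 active means inhibition of aptamer binding above 40%, roughly 3 SD of noise, on plates passing a quality check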;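 further: median bead fluorescence of bound FAM aptamer so fluorescent compounds give negative values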
HDAC3 inhib: blocks human histone deacetylase 3 | recombinant HDAC3, fluorogenic peptide/trypsin coupled, fluorescence | inhibition, % at 8.3 µM | 0.15% of 320,000 active | O15379; in the data active means inhibition above about 26%, passing the limit was not always enough
Target sequence (O15379 whole entry, looked up): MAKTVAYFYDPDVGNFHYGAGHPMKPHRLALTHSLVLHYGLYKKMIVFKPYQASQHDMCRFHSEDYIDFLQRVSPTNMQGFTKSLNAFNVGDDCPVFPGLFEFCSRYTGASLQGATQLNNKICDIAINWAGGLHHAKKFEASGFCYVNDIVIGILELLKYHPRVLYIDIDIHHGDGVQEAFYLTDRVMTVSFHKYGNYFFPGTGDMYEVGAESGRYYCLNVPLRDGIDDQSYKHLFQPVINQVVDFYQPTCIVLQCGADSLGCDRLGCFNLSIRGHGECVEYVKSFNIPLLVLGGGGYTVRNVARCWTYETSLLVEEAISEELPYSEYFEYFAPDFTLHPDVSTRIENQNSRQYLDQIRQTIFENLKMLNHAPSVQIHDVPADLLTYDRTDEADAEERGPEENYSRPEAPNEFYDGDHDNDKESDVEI
Neddyl block: blocks human cullin neddylation. TR-FRET cullin neddylation, biochemical. inhibition, % at 25 µM. 0.58% of 360,000 active. AID 651699; in the data active means inhibition above about 36%
H9c2 protect: myocardial damage modulation in H9c2 cells; protection from H2O2 cell death, % at 20 µM; H9c2 cardiomyocytes, H2O2 injury protection, ATPLite, 2 h; 0.63% of 360,000 active;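 active means compounds giving at least 50% protection of heart cells from peroxide-induced death in the single-dose screen, raw or plate-pattern-corrected value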;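 further: 0% = DMSO wells with peroxide and 100% = DMSO wells without peroxide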
An asterisk follows results filed as active; u = inconclusive; x = not tested or not shown. Most compounds without a hit are left out; they make up all but 1.8% or so of the library.

SMILES | GRK2 inh | HDAC3 inhib | Neddyl block | H9c2 protect
CCCCC(=O)N(C)c1c(C)nc2ccc(C(=O)Nc3cccc(OC)c3)cn12 | x | x | 0.6 | 33.4
c1ccc(C2CC(c3ccccc3)C(c3ccccc3)N2)cc1 (stereo not drawn) | 0.0 | -0.6 | 4.4 | -2.1
O=c1c2cccnc2[nH]c(=S)n1CCC1=CCCCC1 | 70.0* | 1.1 | -11.6 | 5.6
Cn1c(=O)n(Cc2ccc(F)cc2)c(=O)c2c1nc1n2CCN1Cc1ccco1 | 0.0 | -3.9 | -2.3 | 5.4
Cc1ccc2c(c1)COc1c3ccc(C(=O)N[C@@H](C)CO)cc3nn1-2 | 0.0 | -18.5 | 53.8* | -6.0
C=C(C)C(=O)Nc1cccc(C2=NOC3(C2)C[C@@H](C(N)=O)N(C(=O)c2ccc(OC)cc2)C3)c1 (stereo partly drawn) | 95.0* | -5.7 | -40.9 | 6.8
O=C(Nc1nnc(-c2ccco2)o1)c1ccc2ccccc2c1 | 0.0 | 13.1 | -3.1 | 64.4*
Cc1c(C)c2ccc(OCC(=O)NCCN3CCOCC3)c(C)c2oc1=O | 3.0 | -31.5 | 47.1* | -4.9
Cc1cccc(-n2[nH]c(C)c(C=Nc3ccc4[nH]c(=O)[nH]c4c3)c2=O)c1 | 5.0 | -2.3 | 11.7 | 56.3*
CCCC(C(=O)O)N1C(=O)/C(=C/c2cccn2C)SC1=S (stereo not drawn) | 1.0 | 10.6 | -45.6 | -0.8
O=C(Nc1nc2ccccc2n1Cc1ccccc1)c1ccco1 | 0.0 | -5.5 | 18.9 | 58.0*
CCN(CC)S(=O)(=O)c1ccc(N2CCOCC2)c(NC(=O)c2cccc3c(=O)c(C)c(-c4ccccc4)oc23)c1 | 0.0 | 11.7 | -21.6 | 44.9
O=C(CN1CC(=O)Oc2ccccc21)OCC(=O)c1cccc(Br)c1 | 5.0 | 1.6 | -5.4 | 59.7*
COc1ccc(C(=O)N2CC3(CC(c4cccc(NC(=O)CC(c5ccccc5)c5ccccc5)c4)=NO3)C[C@H]2C(N)=O)cc1 (stereo partly drawn) | 6.0 | -4.3 | -13.5 | 5.5
Oc1ccc2oc3c(c2c1/C=N/n1cnnc1)CCCC3 | 3.0 | 0.8 | 15.0 | 59.5*
Cc1ccc([N+](=O)[O-])c(NC2OC(CO)C(O)C2O)c1 (stereo not drawn) | 0.0 | 4.5 | -3.5 | -3.2
C[C@@H](C(=O)N=c1sc2ccccc2n1C)N1C(=O)C2CC=CCC2C1=O (stereo partly drawn) | x | x | -0.6 | 0.0
O=C1N[C@H]2CC=C[C@H]2Nc2ccccc21 | 4.0 | x | 9.6 | 50.9*
COc1ccc(/C=N/NC(=O)c2nc(-c3ccccc3)cc(-c3ccccc3)n2)cc1O | 5.0 | 8.4 | -0.1 | 50.9*
C=CC[C@H](CC(=O)N(CCO)Cc1ccccc1)C(=O)N[C@@H](COC(=O)[C@H](CC=C)CC(=O)OC(C)(C)C)Cc1c[nH]c2ccccc12 | 0.0 | 2.2 | -9.6 | -6.8
COc1cccc(NC(=O)CN(C)C(=O)Cn2cnc3ccccc3c2=O)c1 | 2.0 | -1.3 | 4.0 | 4.3
O=C1CCCC2=C1C(c1ccco1)Nc1ccc3ccccc3c12 (stereo not drawn) | 27.0 | 5.0 | 54.1* | -19.8
O=C(NN1CCOCC1)c1cc(-c2ccncc2)nc2ccccc12 | 2.0 | 4.8 | -16.6 | -0.6
COc1ccc(CCN(C)C(=O)c2cc(-c3ccccc3)nc3ccccc23)cc1OC | 0.0 | 11.5 | -0.5 | 3.4
Cc1cc(C)c(OCC(=O)OCC(=O)NC2CCC(C)CC2)c(C)c1 (stereo not drawn) | 1.0 | u | 4.0 | -0.2
SMILES | GRK2 inh | HDAC3 inhib | Neddyl block | H9c2 protect
O=C(NCCN1CCC(n2c(=O)[nH]c3ccccc32)CC1)c1ccc(F)cc1F | x | x | 8.7 | x
Cc1ccc(C(=O)O/N=C(\c2ccccc2)c2ccncc2)cc1 | 1.0 | 36.0* | 4.7 | 10.0
CN(C)c1ccc(-c2nc3ccccc3c(=O)[nH]2)cc1 | 2.0 | -0.5 | 42.4* | -14.9
CCN1CCN(C(=O)NC2CCCCC2)CC1 | 0.0 | -7.0 | 8.7 | -4.3
CCOc1ccc(/C=N/NC(=O)C(O)c2ccccc2)c(O)c1 (stereo not drawn) | 2.0 | -4.0 | 11.7 | 51.7*
Cc1cc(OCC(=O)N2CCC[C@@H]2C(=O)O)c2c(C)c(C)c(=O)oc2c1 | 0.0 | -47.5 | x | -2.0
CN(CC(=O)Nc1ccc(Cl)c(C(F)(F)F)c1)C(=O)C1(c2ccccc2)CC1 | 1.0 | x | -1.3 | -0.4
C[C@H](CO)N1C[C@H](C)[C@@H](CN(C)CC2CCCCC2)Oc2ccc(NC(=O)Cn3cnnn3)cc2C1=O | 0.0 | -2.1 | -13.8 | 3.4
COc1ccc(-c2noc(CN(C)S(=O)(=O)c3ccccc3)n2)cc1OC | 0.0 | -5.6 | 0.5 | 55.2*
C=CC[C@@H](CC(=O)N(CCO)Cc1ccccc1)C(=O)N[C@@H](COC(=O)[C@@H](CC=C)Cc1ccc(F)cc1)Cc1c[nH]c2ccccc12 | 0.0 | 39.5* | -9.3 | 6.7
Cc1cc(=O)oc2cc(OCC(=O)Nc3ccc4[nH]c(=O)[nH]c4c3)ccc12 | 1.0 | 1.0 | 17.7 | 7.7
CSCCNC(C)=O | 61.0* | -3.8 | x | x
C=CCC[C@@H](Cc1ccc(F)cc1)C(=O)OC[C@@H](Cc1c[nH]c2ccccc12)NC(=O)[C@H](CC=C)CC(=O)N(CCO)Cc1ccccc1 | 3.0 | 50.6* | -22.2 | -6.0
O=C(CSCc1ccco1)c1ccc(Cl)s1 | 0.0 | 90.2* | x | x
C=CC[C@@H](CC(=O)N[C@@H](CO)Cc1ccccc1)C(=O)N[C@H](COC(=O)[C@@H](CC=C)CC(=O)OC(C)(C)C)Cc1c[nH]c2ccccc12 | 0.0 | 36.6* | 7.9 | 13.2
C[C@H](CO)N1C[C@H](C)[C@@H](CN(C)CC2CCOCC2)Oc2cc(C#Cc3ccccc3F)ccc2S1(=O)=O | x | x | 18.2 | 25.4
O=C(COc1ncnc2ccc(Br)cc12)NCc1ccco1 | 1.0 | 1.2 | -285.2 | 1.3
CCOCCn1ccc2c(OCC(=O)Nc3ccc(OC)cc3OC)cccc2c1=O | 0.0 | 0.3 | x | 11.5
COc1ccc(OCC(O)Cn2c(Nc3cccc(C)c3)nc3c2c(=O)n(C)c(=O)n3C)cc1 (stereo not drawn) | 1.0 | x | 14.5 | 64.1*
CC(N)C(=O)NC(CO)C(O)C(N)C=O (stereo not drawn) | x | x | -3.3 | -3.2
Cc1ccnc(NC(c2ccccn2)c2c(C)[nH]c3ccccc23)c1 (stereo not drawn) | 0.0 | 10.6 | 14.7 | 8.5
CCN1/C(=c2/s/c(=C3/C(=O)N(c4ccccc4)N=C3C)n(CC)c2=O)C=Cc2ccccc21 | 4.0 | -12.7 | -46.6 | -6.0
Cc1sc2nc(CSCC(=O)N(CCC#N)c3ccccc3)[nH]c(=O)c2c1C | 0.0 | u | 10.4 | 64.1*
CN1CCN(C(=O)/C(=C/c2cn(S(=O)(=O)N(C)C)c3ccccc23)NC(=O)c2ccccc2F)CC1 | 3.0 | 1.3 | 4.6 | 16.1
CCCC(=O)N(c1ccc2oc(=O)sc2c1)S(=O)(=O)c1ccccc1 | 1.0 | -4.6 | 1.0 | 56.5*
SMILES | GRK2 inh | HDAC3 inhib | Neddyl block | H9c2 protect
Cc1cccn2c(=O)c3cc(C#N)c(=NC(=O)c4ccncc4)n(CCCOC(C)C)c3nc12 | 0.0 | -218.5 | 29.9 | 7.1
CC(C)(C)OC(=O)CNC(=O)c1[nH]cnc1C(=O)NCC(=O)OCc1ccccc1 | 0.0 | 3.1 | -8.4 | 104.9*
COc1ccc2oc(C(=O)OCC(=O)NC(=O)c3ccccc3)c(C)c2c1 | 3.0 | 2.4 | -63.8 | -4.1
CC(C)CNC(=O)C1CCCN(C(=O)NCc2ccccc2)C1 (stereo not drawn) | 0.0 | -6.1 | 7.2 | -1.5
N#CC(=C=[N-])c1nc2ccccc2nc1-[n+]1cccc(NC(=O)c2cccs2)c1 | 1.0 | -3.9 | -8.1 | -24.1
Cc1ccc2c(c1)c1c(n2CC(O)Cn2c(C)nc3ccccc32)/C(=N\O)CCC1 (stereo not drawn) | 0.0 | 28.1* | 3.1 | -7.6
